Screening data: PubChem, National Center for Advancing Translational Sciences (NCATS)
Sampled rows, rich in hits. Any-hit rate of the full collection: about 15%.
HCMV antiviral: inhibitors of human cytomegalovirus. activity change, negative = inhibition, % at 57.5 µM. actives 4.5% (n = 410,000). AID 1259415. HFF cells, HCMV-luciferase reporter, 72 h; stronger effect = lower value; in the data active = activity change below about -60%; inconclusive = no clear call, values can overlap the other calls; inactive = above about -39%; also: % is scaled to controls: 0 for no effect and ±100 for the full control effect
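Luciferase read-out from HCMV-luciferase-infected HFFs (MOI 1 PFU/cell) 72 h post infection at 37C; compounds added after 16 h cell attachment; activity normalized between buffer-only basal and Salinomycin (10uM) inhibitor controls.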
SARS PLP yeast: blocks SARS-CoV papain-like protease in a yeast assay; S. cerevisiae expressing SARS-CoV PLpro, growth rescue; Potency, µM (doses to about 32.9 µM), without a hit: at the top dose activity, positive = growth rescue, actives largely listed as activators; actives 0.19% (n = 330,000); calls by dose curve; also: potency is read from the fitted curve at half-maximal effect; 0% is about no effect; nearly all actives have a fitted effect of over 55% in size
HCV inhibitor: blocks hepatitis C virus | Huh7.5.1 HCVcc-Cre infection, luciferase reporter, 44 h | actives 3.4% (n = 340,000) | Potency, µM (titrated, usually from 41.8 µM), for the others: at the top dose activity change, negative = inhibition, usual class: inhibitors | AID 651820; also: potency is read from the fitted curve at half-maximal effect; % is scaled to controls: 0 for no effect and ±100 for the full control effect
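Reporter virus HCVcc-Cre (~0.5 moi) infects cells exposed to compound; seeding density 1,000 cells/well with 4 h settling beforehand. Luminescence, 15 sec read, taken 44 h post-infection following a 15 min RT substrate incubation.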
Pf growth 96h: inhibits malaria parasite growth, 96 h; actives 6.9% (n = 320,000); Potency, µM (doses to about 28.7 µM), for the others: top-dose activity change, negative = inhibition, hits mostly inhibitors; P. falciparum luciferase reporter growth, 96 h; also: potency is read from the fitted curve at half-maximal effect; % is scaled to controls: 0 for no effect and ±100 for the full control effect
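Cell-based qHTS: luciferase-tagged P. falciparum in erythrocytes (2% hematocrit, 0.05% parasitemia final) incubated with compounds for 96 hours, 37 C, 5% CO2; luciferase detection reagent then added and luminescence measured.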
Pf growth 48h: P. falciparum growth inhibition at 48 hours (one generation) | P. falciparum luciferase growth in erythrocytes, 48 h | Potency, µM (titrated, usually from 28.7 µM), for inactives: at the highest dose activity change, negative = inhibition, actives largely listed as inhibitors | actives 5.9% (n = 310,000) | AID 504832; also: potency is read from the fitted curve at half-maximal effect; % is scaled to controls: 0 for no effect and ±100 for the full control effect
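Firefly luciferase activity from engineered P. falciparum reports growth; inhibitors lower the luminescent signal. Cultures contained 2% hematocrit erythrocytes at 0.1% final parasitemia.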
Sm TGR block: blocks Schistosoma mansoni thioredoxin glutathione reductase. actives 3% (n = 360,000). purified TGR, DTNB reduction, TNB absorbance 405 nm. Potency, µM (series often up to 114 µM), for the others: top-dose activity change, negative = inhibition, hits mostly inhibitors. Q962Y6. AID 485364; also: potency is read from the fitted curve at half-maximal effect; % is scaled to controls: 0 for no effect and ±100 for the full control effect; nearly all actives have a fitted effect of over 60% in size
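First, TGR (20 nM dispensed) and NADPH were mixed with compound. Second, a 15 min room-temperature incubation followed. Third, further NADPH and then DTNB were added to start the reaction. Finally, TNB absorbance was monitored kinetically.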
Active calls of the source: *; u = inconclusive; x = no result shown; [ ] = another dose, or the depositor's remark. Unless noted, calls follow the shape of the dose curve; as a rule, active = well fitted curve in the direction sought with a large enough effect; inconclusive = small, poorly fitted or top-dose-only effect, or another doubt; inactive = no such curve, though single readings can be large; an effect the other way counts as inactive or inconclusive.

SMILES | HCMV antiviral | SARS PLP yeast | HCV inhibitor | Pf growth 96h | Pf growth 48h | Sm TGR block
COc1ccc(-c2cc(C(=O)Nc3cc(C)ccc3O)no2)cc1 | -29 | 0% | u | 3.3µM* | -17% | 15%
CCCOC(=O)c1cccc(NC(=O)c2cccnc2)c1 | -9 | -5% | u | 0% | x | 12%[11.4 µM]
CCSc1cc(C2C(C#N)=C(N)OC(C)=C2C(=O)OC)c(C)o1 (stereo unspecified) | -3 | 0% | -4% | x | u | 25µM*
Cn1nc(C(C)(C)C)c([N+](=O)[O-])c1C(=O)Nc1ccccc1 | -24 | -20% | 13% | u | -8% | -4%
CCc1nc2ccc(C(=O)NCCc3ccccn3)cn2c1N(C)CCC(C)C | -5 | x | x | x | x | x
CN(C)c1cc[n+](CC(=O)Nc2ccc(Oc3ccccc3)cc2)cc1 | -98* | -7% | u | u | u | 7%
O=C(Nc1cccc([N+](=O)[O-])c1)c1ccc([N+](=O)[O-])o1 | -87* | x | x | x | x | x
CCc1ccc(C2CC(c3ccccc3C)n3nc(N)nc3N2)cc1 (stereo unspecified) | -7 | -12% | 5% | 15µM* | 13% | -6%
O=C(O)CCc1ccc(-c2cccs2)n1-c1ccc(C(=O)O)cc1 | -6 | 3% | 19% | u | x | 7.9µM*
N#CCCN(C(=O)COC(=O)CCC(=O)c1ccc(F)cc1)c1ccccc1 | 0 | 0% | 0% | -15% | -3% | 40µM*
COc1ccc(CNc2cc(C)ccn2)c(O)c1 | 4 | -2% | -3% | 15% | x | 7.1µM*
CC(=O)c1c(C)oc2c1cc(NS(=O)(=O)c1ccc(Br)cc1)c1ccccc12 | -10 | x | x | x | x | 6%
Cn1c2ccccc2c2cnn(CC(=O)Nc3ccccc3F)c(=O)c21 | -8 | x | x | x | x | 0%
CC(=O)N1CCN(c2nc(-c3ccco3)c3c(c2C#N)CC(C)(C)SC3)CC1 | -1 | -8% | 13µM* | u | u | 11µM*
O=C(N/N=C/c1cc([N+](=O)[O-])ccc1Cl)c1cc(-c2ccccc2)nc2ccccc12 | -35 | 0% | -5% | u | u | 9%
CCC(=O)N1CCc2cc(Br)cc(S(=O)(=O)CCC(=O)N3CCN(c4ccc(OC)cc4)CC3)c21 | 8 | x | x | x | x | -1%
CC(=O)Nc1c(-c2ccccc2)c2cc(Br)ccc2[nH]c1=O | -27 | 3% | 2% | u | 0% | 9%
COc1cccc(OC)c1C(=O)NC1C(=O)N2C1SC(C)(C)C2C(=O)O (stereo unspecified) | x | x | x | -3% | 3% | x
Cc1nc(S(=O)(=O)c2ccc(Cl)cc2)c(N(C)C)o1 | 0 | 6% | 9% | 58% | 32% | 10µM*
Cc1nc2ccc(S(=O)(=O)N(CC(=O)Nc3cccc(C)c3C)Cc3ccccc3)cc2s1 | -15 | x | x | x | x | 4%
COc1ccc(-n2ncc3c(NC(C)(C)CO)ncnc32)cc1 | -6 | x | x | x | x | 4%
CCC(C)NC(=O)NCc1ccccc1F (stereo unspecified) | -9 | -2% | 15% | u | 2% | x
CCCS(=O)(=O)c1c(S(=O)(=O)CCC)c2cnccn2c1C(=O)c1ccc(F)cc1 | 5 | -1% | 2% | -20% | 13µM* | 15%
CCN(CC)c1ccc(C2Nc3ccccc3-c3cc(C)nn32)cc1 (stereo unspecified) | -3 | x | x | x | x | -1%
CCOc1ccc(NCc2cccn2-c2nnc(N3CCC(C(=O)NCCOC)CC3)s2)cc1 | -35 | x | x | x | x | 3%
SMILES | HCMV antiviral | SARS PLP yeast | HCV inhibitor | Pf growth 96h | Pf growth 48h | Sm TGR block
O=C(CNc1ccc(Br)cc1)Nc1ccc(S(=O)(=O)N2CCCC2)cc1 | 34 | 1% | -22% | 12µM* | 9.3µM* | -1%
Cc1cccc(N(C)C(=O)CCS(=O)(=O)c2cccc3nonc23)c1 | -66* | -1% | -7% | u | -17% | u
CN1CCN(C2CCCCC2NS(=O)(=O)c2ccccc2)CC1 (stereo unspecified) | -29 | -4% | 11% | u | 2% | 4%
Cc1nn(C)c(C)c1S(=O)(=O)N1CCCC(C(=O)N2CCN(c3ccc(Cl)cc3)CC2)C1 (stereo unspecified) | u | 1% | u | u | 4.7µM* | 2%
COC(=O)C1=C(CCc2ccccc2)NC(=O)NC1c1ccc(Br)cc1 (stereo unspecified) | -1 | 0% | u | 13µM* | 14% | -26%
COc1ccccc1NS(=O)(=O)c1cc(NC(C)=O)ccc1N1CCCCC1 | -32 | 1% | 0% | 9.3µM* | -29% | 7%
Cc1ccc2sc(N(CCCN(C)C)C(=O)c3nc4ccccc4s3)nc2c1C | -8 | 0% | u | -13% | u | -2%
Nc1nc(NCc2ccccc2)nc(NCc2ccccc2)c1[N+](=O)[O-] | u | 13% | -21% | u | u | 4%
CN(C)C(=O)c1ccc(NC(=O)c2cccc(S(=O)(=O)N3CCCCCC3)c2)cc1 | u | -12% | u | 5.2µM* | u | 7%
O=C(CN1CCN(c2ncccn2)CC1)N1CCCc2c1c(=O)oc1ccc(O)cc21 | -18 | 5% | 7% | u | u | u
O=C(NCCCN1CCCC1=O)C1CCC(CNS(=O)(=O)c2ccc(Cl)cc2)CC1 (stereo unspecified) | -7 | -9% | 13% | 12µM* | 4% | -5%
CCC(NC(=S)NCc1ccc(F)cc1)c1ccc(C)cc1 (stereo unspecified) | -35 | u | -16% | 10µM* | 9.3µM* | 2%
Cc1cc(NCC2CCCO2)n2c(nc3ccccc32)c1C#N (stereo unspecified) | -13 | x | -24% | u | u | 8%
COc1ccc(CCNC(=O)c2cnc3ccccn3c2=O)cc1 | 49 | 4% | 4%[8.37 µM] | u | 12% | -2%
COc1cccc(C(=O)N/N=C/c2ccc(OC)c(COc3ccccc3C(N)=O)c2)c1 | -9 | 0% | u | u | u | -3%
COc1ccccc1N(Cc1ccccc1)S(=O)(=O)c1cccc(C(=O)Nc2ccc(C(C)=O)cc2)c1 | 71 | 2% | -1% | 3.7µM* | u | -1%
COc1ccc(/C=N\NC(=O)c2cccc(F)c2)cc1COc1ccccc1 | -86* | x | -18% | x | x | x
O=c1[nH]c(=O)n(Cc2ccco2)c(O)c1/C=N/N1CCCCCC1 | -18 | 12% | 25% | u | 22% | -5%
COc1cc2c(c(OC)c1OC)-c1c(cc3c(c1O)OCO3)C[C@@H](C)[C@@H](C)C2 | u | -13% | -29% | 10µM* | u | 13%
Cc1cccc(NC(=O)c2c(O)c3ccccc3n(C)c2=O)c1 | 127 | -1% | u | -11% | 125% | -5%
Cc1ccc(CN2CCNC(=O)C2CC(=O)O)o1 (stereo unspecified) | -5 | -3% | -4% | 4% | 2% | 45µM*
CCc1ccc(NC2=CC(=O)CC(C)(C)C2)cc1 | -9 | -1% | 12% | -2% | -4% | 7%
